Screening data (PubChem BioAssay)
NLRP3 yeast inh: NALP3 inflammasome inhibitors in reconstituted yeast, primary screen, luminescence, uHTS. Yeast reconstituted NLRP3/ASC/caspase-1, beta-gal luminescence, 24 h. inhibition, % at 10 µM. actives 0.39% (n = 330,000);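 active means inhibition of 50% or more; inactive means inhibition below 50%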;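 further: plate controls were induced DMSO wells for no effect and uninduced yeast grown without galactose for full effect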
tim10-1 inh: growth inhibitors of tim10-1 mutant yeast, primary screen, luminescence, uHTS; S. cerevisiae tim10-1 ts strain growth, BacTiter-Glo, 24 h; inhibition, % at 20 µM; actives 2.2% (n = 330,000);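 active means inhibition of at least 40%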;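 further: mutant grown at 25 °C; 0% = DMSO wells with yeast and 100% = wells holding no yeast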
tim23-1 inh: growth inhibitors of tim23-1 mutant yeast, primary screen, luminescence, uHTS | S. cerevisiae tim23-1 growth, BacTiter-Glo luminescence, 24 h | inhibition, % at 20 µM | actives 1.3% (n = 330,000) | AID 463212, 2010;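 active means growth inhibition of the mutant yeast at or above 50%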;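 further: temperature-sensitive mutant grown at 25 °C; plate controls were DMSO-treated mutant yeast for no effect and medium wells lacking yeast for full effect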
TIM10 inh: growth inhibitors of isogenic TIM10 control yeast, primary screen, counter-screen for tim10-1 yeast inhibitor project, luminescence, uHTS; S. cerevisiae TIM10 strain growth, BacTiter-Glo luminescence, 24 h; inhibition, % at 10 µM; actives 1.4% (n = 330,000); AID 463195, 2010;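 active means inhibition of 40% or more at the single tested concentration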;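 further: wild-type TIM10 isogenic control strain grown at permissive 25 °C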
V-ATPase pHluor: regulators of yeast V-ATPase proton pumping, primary screen, pHLuorin cytosolic pH fluorescence; S. cerevisiae; response, % at 10 µM; actives 0.37% (n = 350,000); AID 504577, 2011; in the data active means response mostly above about 7.3%, no sharp cut-off; inactive means mostly below about 5.4%; further: actives read high
NALP1 yeast inh: NALP1 inflammasome inhibitors in reconstituted yeast, colorimetric, S. cerevisiae, triplicate retest; AID 2071, 2009; actives 0.61% (n = 280,000); inhibition, % at 10 µM; S. cerevisiae NALP1/ASC/caspase-1 growth, X-gal OD620, 72 h; in the data active means inhibition mostly above about 24%, no sharp cut-off; inactive means mostly below about 32%
tim10-1 conf: growth inhibitors of tim10-1 mutant yeast, confirmation, single concentration, luminescence, S. cerevisiae; shares compounds with tim10-1 inh; S. cerevisiae tim10-1 ts strain growth, BacTiter-Glo, 24 h; inhibition, % at 20 µM; actives 56% (n = 7,400);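 active means inhibition of yeast growth at or above a set limit in either of two repeat tests at 20 µM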;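 further: tim10-1 mutant grown at permissive 25 °C to find synthetic lethal compounds; 0% = DMSO yeast wells and 100% = medium wells without yeast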
* marks the source's active call; other numbers are inactive results; x = not tested or not shown. Rows were chosen to be rich in hits. Some 4.2% of all compounds tested hit in one or more screens of this group.

SMILES	NLRP3 yeast inh	tim10-1 inh	tim23-1 inh	TIM10 inh	V-ATPase pHluor	NALP1 yeast inh	tim10-1 conf
CC1Cc2ccccc2N1C(=O)COC(=O)c1c2c(nc3ccccc13)CCCCC2 (configuration not stated)	19	41*	35	35	4	x	36*
Cc1ccc(/C=C/c2nnc(-c3ccccc3)o2)cc1	36	3	8	13	-1	9	x
C[C@@H]1CC=C[C@H]2[C@H]1C(=O)N(Cc1ccccc1)[C@H]2c1ccc(F)c(Br)c1	x	x	x	x	x	-4	x
Cc1c(N2C(=O)c3cccc4cccc(c34)C2=O)cnn1C	21	8	8	2	-3	3	x
N#CC1=C(SCC(N)=O)NC2=C(C(=O)c3ccccc32)C1c1ccc(Cl)cc1 (configuration not stated)	6	44*	27	29	0	10	27
CC(C)(C)C1CCc2nc(NC(=O)Cc3cn4ccsc4n3)sc2C1 (configuration not stated)	-22	57*	47	30	-5	10	34*
COc1cc(C(C)=O)ccc1OCC(=O)OCCCOC(=O)COc1ccc(C(C)=O)cc1OC	0	8	4	7	-3	2	x
O=C(O)c1ccc(N=N/C(=N\Nc2ccc(C(=O)O)cc2)c2ccccc2)cc1	33	5	25	10	2	x	x
CC(C)(C)c1ccc(C(=O)O[C@H]2[C@H](Cc3ccccc3)NS(=O)(=O)[C@H]3C[C@@H]4C=C[C@]23O4)cc1	12	9	17	-5	2	x	x
CCCCn1c(N)c(N(CC(C)C)C(=O)CCCSc2nncs2)c(=O)[nH]c1=O	10	11	-12	3	-2	-17	x
Cc1ccc(-n2ncc3c2CCCC3NC(=O)c2ccoc2)cc1C (configuration not stated)	7	26	26	15	1	4	x
COc1ccc(C(=O)Nc2ccccc2C(=O)Nc2ccccn2)cc1	33	43*	45	17	-1	8	24
O=[N+]([O-])c1ccc(N2CCc3ccccc3C2)cc1	40	55*	35	35	1	6	43*
Cc1ccc(S(=O)(=O)N(C)CC(=O)O/N=C(\N)c2cccc(Br)c2)cc1	19	50*	26	24	-3	6	52*
CCN1C(=O)[C@H]2[C@@H](c3ccc(-c4ccc(Cl)c(Cl)c4)c(OC)c3)N3CCCC[C@@]3(C(=O)OC)[C@H]2C1=O	7	-9	-4	0	-2	x	x
Cc1ccccc1NC(=O)C(=O)NNC(=O)COc1ccc2ccccc2c1	13	-6	-15	-13	-2	2	x
CC(C)NC(=O)/C(C#N)=C/c1ccc2c(c1)OCCO2	13	43*	30	11	-1	43	34*
CC1CCC(NC(=O)CCCn2sc3ccccc3c2=O)CC1 (configuration not stated)	11	41*	39	2	5	1	1
CNC(=S)NNC(=O)c1cc(-c2cccnc2)nc2ccccc12	17	49*	49	34	2	-3	40*
N/C(=N\OC(=O)c1ccc(F)cc1)c1ccc(Br)cc1	20	57*	29	34	5	-3	46*
O=C(COc1ccc(Br)cc1Cl)N1CCN(c2ccccn2)CC1	33	37	46	9	-1	8	x
CN1CCN(c2ccc(NC(=O)c3cccs3)cc2)CC1	18	-11	-5	3	6	4	x
COc1cc(C)nc(N(C)S(=O)(=O)c2ccccc2Cl)n1	-9	43*	23	25	-3	9	26
C/C(=N/Nc1nc(-c2ccc(Cl)cc2)cs1)c1cccs1	3	45*	-1	17	4	-3	13
CCCCc1ccc(S(=O)(=O)N2CCN(C(=O)c3ccco3)CC2)cc1	4	52*	34	23	0	29	32*
SMILES	NLRP3 yeast inh	tim10-1 inh	tim23-1 inh	TIM10 inh	V-ATPase pHluor	NALP1 yeast inh	tim10-1 conf
Cc1ccccc1C(=O)Nc1ccccc1C(=O)NCc1ccccc1	1	43*	30	25	4	11	36*
O=C(Nc1ncc2c(n1)-c1ccccc1CC2)c1ccc(F)cc1	13	40*	35	26	0	-7	26
CCCCOC(=O)Nc1cccc(C(=O)OCC)c1	10	46*	25	7	2	1	26
C/C(=N\NC(=S)NCc1ccccc1)c1ccc(Cl)s1	16	41*	5	39	0	2	33*
S=C(NCc1ccc(Cl)cc1Cl)NC1CCCCC1	28	42*	37	-5	3	39	17
Cc1ccc(S(=O)(=O)NC(=O)c2ccc(-c3ccc(-c4ccccc4)cc3)o2)c(C)c1	-5	43*	10	-1	x	17	33*
CCOC(=O)CSc1cc(C)c(C#N)c2nc3ccccc3n12	6	41*	28	-3	-5	-8	26
O=C1CN(C(=O)NCC(=O)N[C@@H](C(=O)O)c2ccccc2)c2ccccc2N1	12	2	12	10	1	28	x
Clc1ccc(-c2nnc3sc(-c4ccccn4)nn23)cc1	x	x	x	x	x	-23	x
Cc1c(OCC(=O)NCCCN2CCOCC2)ccc2c3c(c(=O)oc12)CCCC3	15	46*	9	25	6	14	26
Cc1ccc(-c2nc(C(=O)NCCCN3CCOCC3)cc3c2[nH]c2ccccc23)cc1	-1	40*	26	18	0	10	32*
COc1cccc(N=C2CC(C)(C)CC(=O)/C2=C(/O)c2ccccc2)c1	10	43*	38	13	2	11	23
O=C(O)Cc1coc2ccc3ccccc3c12	0	44*	41	17	-3	-2	48*
CC(C)CC1C(=O)N(Cc2cn(CCC3OCCCO3)nn2)CCS(=O)(=O)N1Cc1ccc(-c2ccc(Cl)nc2)cc1 (configuration not stated)	x	x	x	x	0	x	x
Clc1ccccc1-c1nnc2sc(-c3ccncc3)nn12	6	22	18	5	0	-9	x
CN(C(=O)COC(=O)c1ccccc1C(=O)c1ccccc1)c1ccccc1	11	15	42	13	1	x	x
CCCOc1ccc(CNC(=S)Nc2ccccc2)cc1Cl	23	43*	36	23	-1	-27	23
